The text below walks through data of PubChem BioAssay.

In experiment [1] the test system is Plasmodium falciparum Sir2 (PF13_0152, Sir2A). The experiment can be described thus: pfSir2 binders on small-molecule microarrays, primary screen, biochemical, small-molecule microarray, 635 nm fluorescence (AID 1098).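 Further: score merges spot fluorescence intensity with its signal-to-noise ratio.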 To be noted: small-molecule microarray binding, fluorescence 635 nm; higher = more signal.
Experiment [2] is described as follows: small-molecule microarray binders of probe aDKK1, primary screen, biochemical, biotinylated probe, 635/667 nm fluorescence (AID 1099).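 Further: score merges 667nm spot fluorescence with signal to noise across triplicate slides.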 To be noted: higher = more signal.
The nature of experiment [3]: small-molecule microarray binders of probe aCHRDL2, primary screen, biochemical, biotinylated probe, 635/667 nm fluorescence (AID 1100). The conditions noted are these: higher = more signal.
Experiment [4] in a line: splicing luciferase reporter signal modulators, primary screen, spliceosome inhibition project, cell-based, HEK293, splice +/- reporter (AID 1101).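 Further: HEK293 cells carrying a splicing-competent luciferase reporter gene; test concentration not given here.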 To be noted: luminescence, 24 h, higher = more signal, called active from +8 up or from −8 down. A general note: A reporter such as luciferase makes a cellular process visible.
Experiment [5] addresses Fibroblast growth factor 10 (Homo sapiens) (UniProt O15520). The experiment can be described thus: FGF10 binders on small-molecule microarrays, primary screen, biochemical, small-molecule microarray, 635 nm fluorescence (AID 1102). The conditions noted are these: FGF10 binding, fluorescence 635 nm, higher = more signal.
In experiment [6] the test system is glycogen synthase kinase-3 (GSK3A per assay name; protocol says GSK3B). The experiment can be described thus: GSK3 binders on small-molecule microarrays, primary screen, biochemical, small-molecule microarray, 635 nm fluorescence, GSK3A (AID 1103). Further: the record names both GSK3A and GSK3B. The conditions noted are these: small-molecule microarray binding, fluorescence 635 nm; higher = more signal.
In experiment [7] the target is Epidermal growth factor receptor (Homo sapiens) (UniProt P00533). Briefly: EGFR binders on small-molecule microarrays, primary screen, biochemical, small-molecule microarray, 635 nm fluorescence (AID 1104).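 Further: score merges 667 nm emission intensity with spot signal to noise over triplicate slides.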 To be noted: EGFR binding, higher = more signal.
Experiment [8] deals with Follistatin-related protein 3 (Homo sapiens) (UniProt O95633). The experiment can be described thus: FSTL3 binders on small-molecule microarrays, primary screen, biochemical, small-molecule microarray, 635 nm fluorescence (AID 1105).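 Further: score merges emission near 667 nm and signal to noise per printed spot across three slides.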 The conditions noted are these: FSTL3 binding, higher = more signal.
In experiment [9] the target is Dickkopf-related protein 1 (Homo sapiens) (UniProt O94907). The experiment can be described thus: DKK1 binders on small-molecule microarrays, primary screen, biochemical, small-molecule microarray, 635 nm fluorescence scan (AID 1106).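 Further: score merges emission near 667 nm with signal to noise over three replicate slides.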 To be noted: DKK1 binding, higher = more signal.
For experiment [10], the system named is Inhibin beta A chain (activin A). Briefly: INHBA (activin A) binders on microarrays, primary screen, biochemical, small-molecule microarray, 635 nm fluorescence scan (AID 1107).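 Further: mouse activin A protein probed at 4.33 µg/mL on printed slides; score merges bound-protein fluorescence near 667 nm with spot signal-to-noise.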 To be noted: small-molecule microarray binding, higher = more signal.
In experiment [11] the test system is Human papillomavirus type 1a protein E7 (residues 44-93). Briefly: HPV1a E7 fragment binders on microarrays, primary screen, biochemical, small-molecule microarray, residues 44-93, 635 nm fluorescence (AID 1108).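 Further: E7 fragment applied at 1 µg/mL in TBST for 1 h at 4 C; score combines spot fluorescence with its signal to noise ratio.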 To be noted: small-molecule microarray binding, fluorescence 635 nm; higher = more signal.
Experiment [12] is described as follows: modulators of HCV replicon luciferase signal, primary screen, HCV replication inhibitor project, Huh7 cells, luciferase reporter (AID 1109).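 Further: huh7 hepatoma cells harbouring a luciferase neomycin HCV replicon reporter; luciferase luminescence as measure of HCV replicon replication; test concentration not given here.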 To be noted: 48 h, higher = more signal. (Replicon systems follow genome replication, usually without infectious particles.)
Experiment [13] concerns the target Left-right determination factor 2 (Homo sapiens) (UniProt O00292). Briefly: LEFTY2 binders on small-molecule microarrays, primary screen, biochemical, small-molecule microarray, 635 nm fluorescence scan (AID 1110). To be noted: LEFTY2 binding, higher = more signal.
For experiment [14], the target named is Calmodulin-1 (Homo sapiens) (UniProt P0DP23). Briefly: CALM1 binders on microarrays, EGTA buffer, profiling panel, biochemical, small-molecule microarray, Cy5-labelled CALM1 (AID 1111).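 Further: labelled calmodulin applied in Tris saline Tween buffer holding calcium plus EGTA and DTT.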 The conditions noted are these: Cy5-CALM1 binding fluorescence, higher = more signal.
For experiment [15] the target is unchanged. The experiment can be described thus: calcium-bound CALM1 binders on microarrays, profiling panel, artefact control for SMM control-protein annotation, biochemical, small-molecule microarray, Cy5-labelled CALM1, plus calcium (AID 1112).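 Further: score merges spot fluorescence with signal to noise from triplicate slides.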 To be noted: Cy5-CALM1 binding fluorescence, higher = more signal.
Experiment [16] can be described thus: small-molecule microarray binders of probe aWnt5a, primary screen, biochemical, biotinylated probe, 635/667 nm fluorescence (AID 1113).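 Further: score merges 667 nm fluorescence intensity with signal-to-noise per printed feature.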 To be noted: higher = more signal.
Experiment [17] in a line: small-molecule microarray binders of probe aShh, primary screen, biochemical, biotinylated probe, 635/667 nm fluorescence (AID 1114).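 Further: probe is biotin-labelled aShh protein from a stem cell growth factor screen; measures binding of labelled protein to compounds printed on the slide; score merges feature fluorescence at 667 nm with signal-to-noise.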 To be noted: higher = more signal.
A short description of experiment [18]: small-molecule microarray binders of probe aNog, primary screen, biochemical, biotinylated probe, 635/667 nm fluorescence (AID 1115).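 Further: probe is biotinylated aNog protein used at 0.15 µg/mL for 1 h at 4 C; z-score combines 667 nm fluorescence of each spot with its signal to noise.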 The conditions noted are these: higher = more signal.
Experiment [19] addresses Torsin-1A-interacting protein 1 (Homo sapiens) (UniProt Q5JTV8). The experiment can be described thus: LAP1 binders from COS7 cell lysate, primary screen, small-molecule microarray, 635/667 nm fluorescence (AID 1116). The conditions noted are these: COS7-hLAP1 lysate binding, 635 nm fluorescence, higher = more signal.
Experiment [20] addresses Alpha-bungarotoxin (Bungarus multicinctus) (UniProt P60615). The experiment can be described thus: alpha-bungarotoxin binders on microarray, profiling panel, artefact control for SMM control protein annotation, biochemical, small-molecule microarray, Alexa647 label, 635/667 nm fluorescence (AID 1117). To be noted: alpha-BTX-A647 binding fluorescence, higher = more signal.

Active and inactive are the calls of the source.

Sequence of Left-right determination factor 2 (Homo sapiens) (O00292 whole entry, looked up): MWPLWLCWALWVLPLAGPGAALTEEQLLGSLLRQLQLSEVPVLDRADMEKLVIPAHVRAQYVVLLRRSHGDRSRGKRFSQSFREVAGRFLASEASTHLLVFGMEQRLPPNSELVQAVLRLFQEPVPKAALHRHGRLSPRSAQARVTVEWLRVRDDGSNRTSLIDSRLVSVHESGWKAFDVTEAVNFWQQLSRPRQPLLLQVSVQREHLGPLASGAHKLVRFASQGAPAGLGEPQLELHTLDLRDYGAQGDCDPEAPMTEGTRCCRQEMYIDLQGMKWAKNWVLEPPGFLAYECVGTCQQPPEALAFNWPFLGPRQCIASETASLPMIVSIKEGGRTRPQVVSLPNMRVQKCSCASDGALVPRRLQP
Sequence of Torsin-1A-interacting protein 1 (Homo sapiens) (Q5JTV8 whole entry, looked up): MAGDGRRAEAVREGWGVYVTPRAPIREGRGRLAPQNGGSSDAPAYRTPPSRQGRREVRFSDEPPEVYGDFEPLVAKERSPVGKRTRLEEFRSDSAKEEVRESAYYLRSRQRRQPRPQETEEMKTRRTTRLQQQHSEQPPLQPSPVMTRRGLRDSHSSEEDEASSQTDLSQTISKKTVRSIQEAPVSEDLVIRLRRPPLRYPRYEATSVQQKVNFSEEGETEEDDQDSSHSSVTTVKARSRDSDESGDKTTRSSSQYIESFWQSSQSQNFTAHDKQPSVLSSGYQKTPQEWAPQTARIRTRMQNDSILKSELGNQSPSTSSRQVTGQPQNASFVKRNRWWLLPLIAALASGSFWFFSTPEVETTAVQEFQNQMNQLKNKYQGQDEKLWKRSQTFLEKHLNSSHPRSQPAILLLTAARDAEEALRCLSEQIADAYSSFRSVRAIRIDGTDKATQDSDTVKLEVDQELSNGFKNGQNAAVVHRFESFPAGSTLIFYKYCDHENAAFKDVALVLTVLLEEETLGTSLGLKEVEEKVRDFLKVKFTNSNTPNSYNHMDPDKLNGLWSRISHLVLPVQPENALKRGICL
Sequence of Epidermal growth factor receptor (Homo sapiens) (P00533 whole entry, looked up): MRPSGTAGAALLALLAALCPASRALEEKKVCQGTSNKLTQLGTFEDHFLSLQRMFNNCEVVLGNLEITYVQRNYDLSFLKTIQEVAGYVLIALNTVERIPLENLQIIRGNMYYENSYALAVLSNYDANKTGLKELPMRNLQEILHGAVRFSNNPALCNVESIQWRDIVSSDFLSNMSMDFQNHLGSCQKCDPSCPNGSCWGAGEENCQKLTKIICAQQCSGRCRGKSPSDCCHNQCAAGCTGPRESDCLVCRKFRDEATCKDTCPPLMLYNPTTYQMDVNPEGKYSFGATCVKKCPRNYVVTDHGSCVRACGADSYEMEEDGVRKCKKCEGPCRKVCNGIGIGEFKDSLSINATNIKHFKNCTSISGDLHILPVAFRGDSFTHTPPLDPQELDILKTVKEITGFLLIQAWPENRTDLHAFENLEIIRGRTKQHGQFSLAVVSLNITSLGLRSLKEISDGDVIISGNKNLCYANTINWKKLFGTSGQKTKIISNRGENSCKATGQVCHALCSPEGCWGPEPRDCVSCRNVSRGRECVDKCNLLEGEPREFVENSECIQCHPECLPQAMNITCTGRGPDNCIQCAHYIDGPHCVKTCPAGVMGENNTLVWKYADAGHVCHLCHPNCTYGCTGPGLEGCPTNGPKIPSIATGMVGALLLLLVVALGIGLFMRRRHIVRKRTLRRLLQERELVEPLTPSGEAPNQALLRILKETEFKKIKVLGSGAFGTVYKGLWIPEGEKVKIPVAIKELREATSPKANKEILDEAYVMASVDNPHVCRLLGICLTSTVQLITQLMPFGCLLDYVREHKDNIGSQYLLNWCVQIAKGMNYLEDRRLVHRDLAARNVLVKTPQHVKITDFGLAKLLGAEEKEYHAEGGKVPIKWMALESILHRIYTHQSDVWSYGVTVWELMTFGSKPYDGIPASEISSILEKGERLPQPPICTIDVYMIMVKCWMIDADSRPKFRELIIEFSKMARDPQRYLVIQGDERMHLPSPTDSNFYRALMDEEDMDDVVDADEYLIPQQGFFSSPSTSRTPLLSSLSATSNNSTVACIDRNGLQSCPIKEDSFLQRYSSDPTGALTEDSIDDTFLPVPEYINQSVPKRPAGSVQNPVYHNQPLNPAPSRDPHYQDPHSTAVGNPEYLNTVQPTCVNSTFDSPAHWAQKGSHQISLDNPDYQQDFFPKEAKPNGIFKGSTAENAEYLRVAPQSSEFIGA
Sequence of Alpha-bungarotoxin (Bungarus multicinctus) (P60615 whole entry, looked up): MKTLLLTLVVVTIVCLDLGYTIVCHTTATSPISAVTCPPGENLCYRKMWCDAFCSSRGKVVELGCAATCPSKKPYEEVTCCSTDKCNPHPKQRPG
Sequence of Follistatin-related protein 3 (Homo sapiens) (O95633 whole entry, looked up): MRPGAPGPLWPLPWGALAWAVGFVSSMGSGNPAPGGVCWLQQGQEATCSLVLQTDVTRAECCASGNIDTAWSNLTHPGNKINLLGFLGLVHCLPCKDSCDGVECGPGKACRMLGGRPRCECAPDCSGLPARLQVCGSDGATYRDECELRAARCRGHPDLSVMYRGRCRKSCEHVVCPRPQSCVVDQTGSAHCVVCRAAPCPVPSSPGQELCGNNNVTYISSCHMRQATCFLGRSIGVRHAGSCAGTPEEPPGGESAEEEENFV
Sequence of Dickkopf-related protein 1 (Homo sapiens) (O94907 whole entry, looked up): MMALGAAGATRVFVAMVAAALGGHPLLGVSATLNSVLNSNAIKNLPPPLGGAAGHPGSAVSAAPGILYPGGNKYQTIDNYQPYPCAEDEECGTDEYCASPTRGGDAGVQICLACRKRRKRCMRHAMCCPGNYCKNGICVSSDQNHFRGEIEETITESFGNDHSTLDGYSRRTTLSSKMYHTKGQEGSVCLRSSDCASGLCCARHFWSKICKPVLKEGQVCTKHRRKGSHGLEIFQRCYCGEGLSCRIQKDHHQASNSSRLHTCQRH
Sequence of Fibroblast growth factor 10 (Homo sapiens) (O15520 whole entry, looked up): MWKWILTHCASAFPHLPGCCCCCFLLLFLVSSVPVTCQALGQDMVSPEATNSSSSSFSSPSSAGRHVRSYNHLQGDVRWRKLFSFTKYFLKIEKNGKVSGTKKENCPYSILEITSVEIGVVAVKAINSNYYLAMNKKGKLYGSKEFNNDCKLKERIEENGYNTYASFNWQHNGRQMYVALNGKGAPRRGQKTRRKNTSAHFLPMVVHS

`COc1cccc([C@H]2Oc3ccc(OC)cc3C(=NO[C@@H](C)c3cc(-c4c(C)cc(C)cc4C)no3)[C@@H]2O)c1`: the composite z-score in experiment [1] was 0.288; in experiment [2], 0.838; in experiment [3], 1.53; in experiment [5], -1.66; in experiment [6] it was -0.532; in experiment [7], -2.38. Further, the composite z-score is -1.99 in experiment [8]; -3.26 in experiment [9]; 0.313 in experiment [10]; -0.355 in [11]; -2.35 in experiment [13]; -0.831 in [14]. Also, the composite z-score in [15] was 0.668; in experiment [16] it was -0.172; in experiment [17], -0.195; in experiment [18] it was 0.0983; in [19], -0.589; in experiment [20], -0.628. For the same compound, the z-score was -0.328 (inactive) in experiment [4] and -1.71 in [12].
Consider `COc1ccc(COC(=O)NN=C2C[C@@H](O)[C@@H](O)[C@@H]3[C@@H]4C(=O)N(C[C@@H]5CCCO5)C(=O)[C@@H]4CC[C@H]23)cc1`, for which the composite z-score in experiment [1] is -0.321; in experiment [2], 1; in experiment [3] it was 1.26; in [5], -0.494; in experiment [6], -0.797; in experiment [7], -0.211. The composite z-score was -1 in experiment [8]; -0.746 in experiment [9]; 0.229 in experiment [10]; -0.491 in experiment [11]; -0.34 in experiment [13]; -0.325 in experiment [14]. Moreover, the composite z-score in experiment [15] was 0.237; in [16], 0.0162; in experiment [17], -0.138; in experiment [18], -0.103; in experiment [19], 0.656; in experiment [20], 0.418. Also, the figures for the z-score in [4] and in experiment [12] were 0.0734 (inactive) and -0.186, respectively.
For the compound `O=C1[C@H]2[C@H]3[C@H](O)[C@H](O)CC(=NO[C@@H]4O[C@H](CO)[C@@H](O)[C@H](O)[C@H]4O)[C@@H]3CC[C@H]2C(=O)N1C[C@@H]1CCCO1`, the composite z-score was 0.355 in experiment [1]; -0.29 in [2]; -0.565 in [3]; 0.784 in experiment [5]; 0.839 in experiment [6]; 0.448 in experiment [7]. The composite z-score is 0.738 in [8]; 0.35 in experiment [9]; -0.808 in [10]; 1.3 in experiment [11]; 0.495 in experiment [13]; -0.158 in experiment [14]. The composite z-score in [15] is -0.572; in [16] it was -0.28; in [17], -0.0769; in experiment [18], -0.238; in experiment [19] it was -0.0974; in experiment [20], -0.103. Further, the z-score in experiment [4] was -1.45 (inactive); in [12] it was -0.682.
Regarding `CCOC(=O)[C@H](Cc1ccccc1)NC(=O)CCC1CC(OC(=O)NCc2cccc3ccccc23)CC2(CCCC(COC(=O)NCCc3ccc(Cl)cc3)O2)O1` (stereo not given in full), the composite z-score in experiment [1] is 0.519; in [2], -0.217; in [3], -0.603; in [5], 0.718; in [6] it was 0.24; in experiment [7] it was 0.104. Besides, the composite z-score in experiment [8] was 0.588; in experiment [9] it was 0.621; in experiment [10] it was 0.145; in [11], 1.02; in experiment [13] it was 0.366; in [14], 1.14. For the same compound, the composite z-score in experiment [15] was -0.369; in experiment [16] it was -0.0738; in [17] it was -0.153; in [18], 0.793; in experiment [19], 0.289; in [20], 0.429. In addition, the z-score was -0.84 (inactive) in experiment [4] and 0.246 in [12].
With `O=C1CCCC=C1C(O)c1ccc([N+](=O)[O-])cc1` (stereo not given), the composite z-score in experiment [1] was -0.805; in experiment [2] it was -0.0341; in [3] it was -0.429; in experiment [5] it was 0.59; in experiment [6], 0.288; in experiment [7], 0.406. The composite z-score in experiment [8] was 0.211; in [9], 0.133; in experiment [10], 0.478; in experiment [11] it was -0.607; in experiment [13], 0.387; in [14], -0.79. Besides, the composite z-score in [15] is -0.499; in experiment [16], -0.101; in experiment [17], -0.288; in experiment [18] it was -0.489; in experiment [19], 0.315; in [20], -0.237. The z-score in experiment [4] is -0.337 (inactive); in experiment [12], -0.67.
In the case of `C[C@H]1C=CCC(=O)OC[C@H](C)C(=O)N2CCC[C@H]2C(=O)OC1`, the composite z-score in [1] is 1.01; in experiment [2], -0.235; in experiment [3], -1.53; in experiment [5], 1.47; in experiment [6] it was 1.29; in [7] it was 1.73. Further, the composite z-score was 1.48 in experiment [8]; 2.11 in [9]; -0.626 in [10]; -2.34 in experiment [11]; 1.62 in experiment [13]; -0.774 in experiment [14]. Also, the composite z-score in experiment [15] was -1.82; in [16], -0.174; in experiment [17], -0.0709; in experiment [18], -0.137; in [19] it was 1.71; in experiment [20], -0.477. In addition, the z-score in [4] is -0.0436 (inactive); in experiment [12] it was -0.971.
